According to PubChem BioAssay (EPA / NIEHS):
Inconclusive results are not listed. The source holds several records for some structures; these can differ, active in one and inactive in another. Activity calls are given as the source filed them. How the source made its calls: active means hit-call score of the fitted dose curve at least 0.9, where 1 is the maximum; inconclusive means response in the unintended direction; inactive means score below 0.9.

Molecular target: human RAR-related Orphan Receptor beta (RORb), RORB (gene 6096) (UniProt Q92753)
Sequence (Q92753 whole entry, looked up, the tested form may be a part): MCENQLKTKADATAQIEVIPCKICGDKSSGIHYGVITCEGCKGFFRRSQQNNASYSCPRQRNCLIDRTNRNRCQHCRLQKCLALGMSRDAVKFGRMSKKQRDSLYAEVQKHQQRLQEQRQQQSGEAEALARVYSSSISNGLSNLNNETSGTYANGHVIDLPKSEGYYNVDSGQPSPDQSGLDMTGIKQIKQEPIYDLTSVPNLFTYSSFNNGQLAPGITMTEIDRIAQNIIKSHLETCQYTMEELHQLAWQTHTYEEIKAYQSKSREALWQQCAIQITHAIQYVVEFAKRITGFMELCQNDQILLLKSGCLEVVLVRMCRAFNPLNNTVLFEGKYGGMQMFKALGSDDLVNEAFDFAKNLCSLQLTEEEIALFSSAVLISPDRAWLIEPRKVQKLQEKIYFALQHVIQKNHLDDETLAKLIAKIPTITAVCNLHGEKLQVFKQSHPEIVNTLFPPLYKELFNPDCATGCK
Test: ATG_RORb_TRANS: Attagene TRANS-FACTORIAL HepG2 Assay for human RAR-related Orphan Receptor beta (RORb) (AID 2283010);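 on AC50: potency for increased reporter mRNA meaning activation of RORb-Gal4 chimera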
Method: ATG_TRANS is a cell-based, multiplexed-readout assay that uses HepG2, a human liver cell line, with measurements taken at 24 hours after chemical dosing in a 24-well plate.ATG_RORb_TRANS is one of 30 assay component(s) measured or calculated from the ATG_TRANS assay. It is designed to make measurements of mRNA induction, a form of inducible reporter, as detected with fluorescence intensity signals by Reverse transcription polymerase chain reaction (RT-PCR) and Capillary electrophoresis technology.Data from the assay component ATG_RORb_TRANS was analyzed into 1 assay endpoint. This assay endpoint, ATG_RORb_TRANS, was analyzed in the positive analysis fitting direction relative to DMSO as the negative control and baseline of activity. Using a type of inducible reporter, measures of mRNA for gain-of-signal activity can be used to understand the reporter gene at the transcription factor-level as they relate to the gene RORB. Furthermore, this assay endpoint can be referred to as a primary readout, because this assay has produced multiple assay endpoints where this one serves a reporter gene function. To generalize the intended target to other relatable targets, this assay endpoint is annotated to the nuclear receptor intended target family, where the subfamily is orphan.
Human liver HepG2 cells are transiently transfected with multiple reporter transcription units (MRTUs) in 6-well plates using FuGene 6 reagent (Roche; 3 ml FuGene/1 mg DNA). The MRTU constructs are regulated by a cis-regulating element (promoter). […] A major difference between the CIS and TRANS system is that in CIS activities of endogenous TFs are measured, whereas the TRANS assay evaluates changes in activities of exogenous, chimeric NR-Gal4 proteins. […] At the end of 24 hour incubation, total RNA was isolated using TriZol reagent (Invitrogen). The isolated RNA is then reverse-transcribed using oligo(dT) primer and Mo-MLV reverse transcriptase (Invitrogen) with DNAse I (Ambion) treatment for 30 min. The one-tenth of the produced cDNA was amplified by PCR using Taq DNA polymerase (Invitrogen) and two reporter sequence-specific primers. The PCR products were fluorescently labeled by primer extension with 6-arboxyfluorescein (6-FAM) 5'-labeled reporter sequence-specific primer (2 min at 95 C, 20 s at 68 C and 10 min at 72 C) and these products were digested with 5U of HpaI (New England Biolabs) for 2h at 37 C. The fragments were purified using Qiaquick PCR columns (Qiagen), analyzed on an ABI 3130xL genetic analyzer (Applied Biosystems) with peak positions identified by using a set of X-rhodamine (ROX)-labeled MapMarker1000 molecular weight standards (BioVentures). The raw capillary electrophoresis data was processed using Attagraph software (Attagene).

Question: `Oc1ccc(C(c2ccc(O)cc2)C(Cl)(Cl)Cl)cc1` was tested. Which outcome did it give?
Answer: inactive

Question: Which outcome does the source give for `CN(C)C(=O)Nc1ccc(Cl)c(Cl)c1` here?
Answer: inactive

Question: For `C#CCOC(=O)[C@@H](C)Oc1ccc(Oc2ncc(Cl)cc2F)cc1`, which outcome is on record?
Answer: inactive

Question: How did the outcome turn out when `Cc1nn(C)c(Oc2ccccc2)c1C=NOCc1ccc(C(=O)OC(C)(C)C)cc1` was run?
Answer: inactive

Question: How did the outcome turn out when `CC(C)CCCCCCc1ccc(O)cc1` was run?
Answer: inactive

Question: How did the outcome turn out when `O=C(Nc1ccc([N+](=O)[O-])cc1Cl)c1cc(Cl)ccc1O` was run?
Answer: inactive

Question: How did the outcome turn out when `CCCCCCC(C)OC(=O)COc1nc(F)c(Cl)c(N)c1Cl` (stereo not given) was run?
Answer: inactive

Question: How did the outcome turn out when `CCOC(=O)[C@H](C)Oc1ccc(Oc2nc3ccc(Cl)cc3o2)cc1` was run?
Answer: inactive

Question: How did the AC50 turn out when `N#CSCSc1nc2ccccc2s1` was run?
Answer: 12.3 µM (active)

Question: What about the outcome of the same compound?
Answer: inactive

Question: `COC(=O)c1ccc(CNS(C)(=O)=O)cc1S(=O)(=O)NC(=O)Nc1nc(OC)cc(OC)n1` was tested. Which outcome did it give?
Answer: inactive

Question: With `CCNc1nc(N)nc(Cl)n1` as the compound, how does the outcome read?
Answer: inactive

Question: `S=C([S-])NCCNC(=S)[S-].[Mn+2]` was tested. Which outcome did it give?
Answer: inactive

Question: How did the outcome turn out when `CCCN(CCC)C(=O)SCC` was run?
Answer: inactive

Question: How did the outcome turn out when `COCCO` was run?
Answer: inactive

Question: `CCCCOC(=O)[C@@H](C)Oc1ccc(Oc2ccc(C(F)(F)F)cn2)cc1` was tested. Which outcome did it give?
Answer: inactive

Question: Which outcome does the source give for `O=C(c1ccc(O)cc1O)c1ccc(O)cc1O` here?
Answer: inactive

Question: How did the outcome turn out when `COC(=O)c1c(Cl)nn(C)c1S(=O)(=O)NC(=O)Nc1nc(OC)cc(OC)n1` was run?
Answer: inactive

Question: `CCCOC(=O)c1ccc(C(=O)OCCC)nc1` was tested. Which outcome did it give?
Answer: inactive

Question: `CCCCCOC(=O)COc1cc(N2C(=O)C3=C(CCCC3)C2=O)c(F)cc1Cl` was tested. Which outcome did it give?
Answer: inactive

Question: `O=C(O)c1ccccc1` was tested. Which outcome did it give?
Answer: inactive

Question: How did the outcome turn out when `CC1(C)C(C=C(Cl)Cl)C1C(=O)OCc1cccc(Oc2ccccc2)c1` (stereo not given) was run?
Answer: inactive

Question: For `CCC(O)=C1C(=O)CC(C(=O)O)CC1=O` (stereo not given), which outcome is on record?
Answer: inactive

Question: With `CC(C)(c1ccc(O)cc1)c1ccc(O)cc1` as the compound, how does the outcome read?
Answer: inactive

Question: Which outcome does the source give for `OB(O)O` here?
Answer: inactive

Question: For `CCCCOC(=O)C(C)Oc1ccc(Oc2ccc(C(F)(F)F)cn2)cc1` (stereo not given), which outcome is on record?
Answer: inactive

Question: For `CCOC(=O)C(C)Oc1ccc(Oc2cnc3cc(Cl)ccc3n2)cc1` (stereo not given), which outcome is on record?
Answer: inactive

Question: For `S=C(S)NCCNC(=S)S.[Mn+2].[S-]C([S-])=NCCN=C([S-])[S-].[Zn+2]`, which outcome is on record?
Answer: inactive

Question: With `C[C@]12CC[C@@H]3c4ccc(O)cc4C[C@@H](CCCCCCCCCS(=O)CCCC(F)(F)C(F)(F)F)[C@H]3[C@@H]1CC[C@@H]2O` (stereo not given in full) as the compound, how does the outcome read?
Answer: inactive
